# From article PMC4336329 (PLoS ONE, 2015)
# The whole screen tested about 310,000 compounds, of which about 14,000 (4.5%) showed an effect of 50% or more. The effect is printed as a negative number. For the sample, strong results were picked, then their nearest neighbours and some compounds at random.
# Molecular target: human ether-à-go-go-related gene (hERG) potassium channel (human, UniProt Q12809)
# Experiment: primary screen, population patch clamp on CHO cells stably expressing hERG; higher = less effect of the substance
# 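Also: peak tail current of the secondary pulse compared with the same well before compound.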
# human ether-à-go-go-related gene (hERG) potassium channel, sequence (Q12809 whole entry, looked up): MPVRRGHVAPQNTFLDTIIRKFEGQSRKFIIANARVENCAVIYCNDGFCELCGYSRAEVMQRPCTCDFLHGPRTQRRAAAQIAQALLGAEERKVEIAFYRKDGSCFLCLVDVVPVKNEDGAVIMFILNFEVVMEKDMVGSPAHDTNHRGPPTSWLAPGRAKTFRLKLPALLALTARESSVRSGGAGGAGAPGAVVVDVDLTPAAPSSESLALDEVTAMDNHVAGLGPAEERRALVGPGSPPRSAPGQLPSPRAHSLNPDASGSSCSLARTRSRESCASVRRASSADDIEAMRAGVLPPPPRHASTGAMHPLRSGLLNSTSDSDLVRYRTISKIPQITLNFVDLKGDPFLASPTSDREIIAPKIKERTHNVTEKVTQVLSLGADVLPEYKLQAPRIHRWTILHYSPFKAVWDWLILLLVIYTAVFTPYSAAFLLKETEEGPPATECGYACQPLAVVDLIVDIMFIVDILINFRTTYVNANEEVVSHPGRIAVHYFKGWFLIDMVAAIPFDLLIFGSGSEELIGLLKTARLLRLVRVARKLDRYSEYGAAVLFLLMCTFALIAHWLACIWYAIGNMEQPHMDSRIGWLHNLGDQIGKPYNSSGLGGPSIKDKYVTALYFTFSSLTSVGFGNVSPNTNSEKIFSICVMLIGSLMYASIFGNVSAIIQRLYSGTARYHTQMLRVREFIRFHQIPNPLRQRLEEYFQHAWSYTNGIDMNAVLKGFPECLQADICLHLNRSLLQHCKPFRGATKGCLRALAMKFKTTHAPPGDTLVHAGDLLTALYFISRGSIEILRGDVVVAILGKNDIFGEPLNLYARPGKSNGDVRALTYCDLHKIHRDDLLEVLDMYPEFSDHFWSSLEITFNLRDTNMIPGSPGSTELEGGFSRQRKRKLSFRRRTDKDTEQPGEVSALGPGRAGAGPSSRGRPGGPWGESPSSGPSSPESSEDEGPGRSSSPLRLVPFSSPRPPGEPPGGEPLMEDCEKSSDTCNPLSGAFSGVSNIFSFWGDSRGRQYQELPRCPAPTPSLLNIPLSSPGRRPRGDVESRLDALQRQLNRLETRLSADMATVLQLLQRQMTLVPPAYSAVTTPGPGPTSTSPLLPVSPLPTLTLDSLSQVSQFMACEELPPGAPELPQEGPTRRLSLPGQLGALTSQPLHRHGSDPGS
row,Structure (SMILES),"hERG current change (%, negative = inhibition) at 10uM [%]"
1,COc1ccc(-c2noc(N3CCC(C(=O)NCc4ccc(F)cc4)CC3)n2)cc1,-20.4
2,CC1CCN(CCCCOc2ccc(Br)cc2)CC1,-69.4
3,CCC(Cc1ccccc1)NC(=O)c1ccc2nc(N3CCOCC3)sc2c1 (centres unmarked),-46.5
4,O=c1[nH]c2ccc(Cl)cc2c(-c2ccccc2)c1N1CCOCC1,2.46
5,c1ccc(CN2CCC(Nc3nc(-c4cccs4)nc4ccccc34)CC2)cc1,-59.9
6,COc1ccc(C2c3ccc4ccccc4c3Oc3ncn4nc(Cc5ccccc5)nc4c32)cc1OC (centres unmarked),13.2
7,Cc1nn(C(C)C)c(C)c1[C@@H]1C[C@H]2CN(Cc3cccc(Cl)c3)C(=O)[C@]23CCCN13,-29.2
8,CC(=O)N1CCN(C(=O)CCc2nc3sc4c(c3c(=O)[nH]2)CCCC4)CC1,5.61
9,O=C1OCCN1CCNCc1cn(-c2ccc(F)cc2)nc1-c1ccccc1Cl,-45.2
10,COc1cccc(-c2ccc(NC(=O)C3CCCN(Cc4cnc(C)n4C)C3)cc2)c1 (centres unmarked),-74.3
11,Cc1ccc(/C=C/C(=O)OCC(=O)NCCN2C(=O)CSC2=O)cc1,-17.9
12,CCOc1cc(N2CCOCC2)c(OCC)cc1NC(=O)CN1C(=O)NC(C)(C2CC2)C1=O (centres unmarked),26.8
13,CCN1CCCC1CNC(=O)c1cc2c(=O)n(C)c3ccccc3c2n1C (centres unmarked),-18.5
14,O=C(c1ccccc1)N1CCN(c2ncnc3sc4c(c23)CCC4)CC1,-56
15,N#Cc1ncc(-c2ccc3c(c2)OCCOCCOCCOCCO3)nc1C#N,-69
16,CC(C)C[C@@H](CSc1ccccc1)N1CCN(C)CCC1=O,-16
17,CCOc1ccc(C(=O)CN2CCN(S(=O)(=O)c3ccc(OC)cc3)CC2)cc1,-61.7
18,O=NN(CCc1ccncc1)c1ccc(OCc2ccccc2)cc1,-65.2
19,O=C(NCCc1ccccc1)/C(=C/c1ccco1)c1ccccc1,-13.8
20,O=C(CCCn1c(SCc2cc(=O)n3ccccc3n2)nc2ccccc2c1=O)NCC1CCCO1 (centres unmarked),-1.72
21,Cc1ccc(-n2cccn2)c([C@@H]2C[C@H]3CN(C)C(=O)[C@]34CCCN24)c1,-61.1
22,Cl.c1ccc(-c2ccccc2OCCOCCN2CCc3ccccc3C2)cc1,-28.7
23,COc1ccc(C(=O)OCC(=O)NCCN2C(=O)CSC2=O)cc1,-1.03

row,Structure (SMILES),"hERG current change (%, negative = inhibition) at 10uM [%]"
1,N#CC1(NC(=O)CN2C(=O)NC3(CCCCCC3)C2=O)CCCCC1,-0.951
2,CCN(C(=O)COC(=O)c1cc(-c2cccc3ccccc23)nc2ccccc12)C1CCS(=O)(=O)C1 (centres unmarked),-6.23
3,O=C(Cc1cccs1)N1CCN(c2ccc([N+](=O)[O-])cc2)CC1,-66.1
4,CC1(c2nnc(-c3ccccc3)o2)CC(c2ccc([N+](=O)[O-])cc2)=NO1 (centres unmarked),4.53
5,COc1ccc(CN2CCN(C(=O)COc3ccc4ccccc4c3)CC2)c(OC)c1,-52.6
6,COc1ccc(/C=c2\sc3nc(=O)c(C)nn3c2=O)c(OC)c1,23
7,Cc1ccc(CS(=O)Cc2ccc(C(=O)N3CCOCC3)o2)cc1 (centres unmarked),-33.3
8,O=C(Nc1ccc(Nc2ccccc2)cc1)c1c(Cl)cccc1Cl,12.3
9,COc1ccc(-c2nc(C(=O)NCCCN3CCOCC3)cc3c2[nH]c2ccccc23)cc1OC,-72.2
10,CCOC(=O)C1(Cc2ccc(OC)cc2)CCN(C(=O)c2csc(C)n2)CC1,2.99
11,CCOc1ccc(-c2nnc(N3CCCCC3)c3ccccc23)cc1,-6.17
12,Cc1ccc(CSc2nc3c(c(=O)[nH]2)C(c2ccncc2)C2=C(CCCC2=O)N3)cc1 (centres unmarked),9.42
13,COc1ccc(C(=O)Nc2ccc(N3CCN(C)CC3)cc2)cc1OC,-11.9
14,CCOC(=O)c1[nH]c(C)c(C(=O)OCCOc2cccc(C)c2)c1C,5.99
15,Cc1ccc(OCC(=O)N2CCN(S(=O)(=O)c3ccccc3)CC2)c([N+](=O)[O-])n1,-45.8
16,COC(=O)c1[nH]c(C)c(/C(O)=C2\C(=O)C(=O)N(CCN(C)C)C2c2ccccc2OC)c1C (centres unmarked),15.3
17,CCN(CC)CCCC(C)NC(=O)c1ccc(C(F)(F)F)cc1.Cl (centres unmarked),-7.01
18,CSc1ccccc1C(=O)NCC(c1ccco1)N(C)C (centres unmarked),16.9
19,CCc1ccc(/C=C2/Sc3ccccc3N(CC(=O)NCCCN3CCOCC3)C2=O)cc1,-41.3
20,COCCN(CCOC)C(=S)Nc1ccccc1Cl,6.62
21,C#CCN(C(=O)c1ccc(OC2CCN(Cc3ccccn3)CC2)cc1)C1CCCCC1,-39.6
22,CCn1c(CNC(=O)c2ccco2)nnc1SCC(=O)Nc1ccc(Br)cc1F,-54.8
23,O=C(Nc1ccccc1N1CCN(C(=O)c2ccc(Cl)cc2)CC1)c1ccc2c(c1)OCO2,-46.8

row,Structure (SMILES),"hERG current change (%, negative = inhibition) at 10uM [%]"
1,Cc1cc(C)n(-c2c(F)c(F)c(COC(=O)c3ccccc3)c(F)c2F)n1,5.11
2,CN(C)C=O.O=C(COC(=O)c1ccc(S(=O)(=O)N2CCCC2)cc1)Nc1cccnc1Cl,7.25
3,CCOC(=O)N1CCN(C(=O)CN(c2cccc(C(F)(F)F)c2)S(=O)(=O)c2ccccc2)CC1,-43.6
4,CCN1CCCC1CNCc1ccc(Cl)cc1Cl.Cl (centres unmarked),-64.6
5,COc1ccc(CN2CC(C(=O)NCCC(C)C)CC2=O)cc1 (centres unmarked),10.5
6,Cc1ccc(CNC(=O)c2ccc(CS(=O)Cc3cccc(Cl)c3)o2)cc1 (centres unmarked),-21.5
7,Cc1nnc(NC(=O)c2ccc(S(=O)(=O)N3CC(C)OC(C)C3)cc2)o1 (centres unmarked),12.6
8,Cc1c(NC(=O)CSCc2ccccc2)cccc1C(=O)O,18
9,CNC(=O)c1cc2cc(Br)ccc2s1,10.1
10,Cc1ccc(Cn2c(Cc3ccccc3)nc3ccccc32)cc1,-10.1
11,Cc1cc(N2CCOCC2)n2nc(C)c(-c3ccccc3)c2n1,9.17
12,CCOc1ccc(CNCCN2CCCC2)cc1.O=C(O)C(=O)O,-63.9
13,Cc1ccccc1OCC(=O)NCC(C)(C)N1CCOCC1,7.19
14,COc1ccc(N2CCN(CCCNC(=O)Cn3c(=O)c4cccn4c4ccccc43)CC2)cc1,-43.7
15,Cc1cccc(CCNCc2cc3cc(C)cc(C)c3[nH]c2=O)c1,-30.8
16,COc1ccc(CCN(C)C2CCCN(C(=O)c3sccc3C)C2)cc1OC (centres unmarked),-55
17,O=C(O)CSc1nnc(Cc2ccccc2)n1-c1ccccc1,5.74
18,Cc1c(-c2ccc(/C=N/NC(=O)C(=O)Nc3ccccc3F)o2)cccc1[N+](=O)[O-],21.1
19,CCOc1ccc(N2C(=O)CC(Sc3nc(-c4cccs4)cc(C(F)(F)F)c3C#N)C2=O)cc1 (centres unmarked),10.2
20,Cn1c2c(c(=O)n(C)c1=O)CN(CC1CCCO1)CN2 (centres unmarked),9.87
21,Cc1ccc(CCNC(=O)CNC(=S)N(Cc2ccccc2)Cc2cccnc2)cc1,-55
22,COc1ccc(C2(c3ccc(OC)cc3)NC(=O)N(CC(=O)NC3(C#N)CCCCC3)C2=O)cc1,-42.4
23,COc1ccc(C(=O)CN(C(=O)c2ccc(Cl)cc2)N2C(=O)C3CCCCC3C2=O)cc1 (centres unmarked),-6.63

row,Structure (SMILES),"hERG current change (%, negative = inhibition) at 10uM [%]"
1,COc1ccc2oc(C(=O)c3ccccc3)c(N)c2c1,4.76
2,CC(=O)c1oc2ccccc2c1NC(=O)CN1CCCCC1.Cl,7.19
3,O=C(NCc1ccco1)C12CN(Cc3ccccc3)CC1C(c1cccc([N+](=O)[O-])c1)=NO2 (centres unmarked),-46.6
4,COC(=O)c1cn(NC(=O)Cn2nc([N+](=O)[O-])c(Cl)c2C)c(=O)c2ccccc12,18.6
5,Cc1ccc(Cn2cccc(NC(=O)NCc3ccccc3)c2=O)cc1,-6.27
6,O=C(CCN1C(=O)/C(=C/c2ccc(F)cc2)SC1=S)Nc1cc([N+](=O)[O-])ccc1O,15
7,O=C(N[C@H]1CC1c1ccccc1)c1ccc([N+](=O)[O-])cc1 (some centres unmarked),-6.56
8,Cc1ccc2cc(CN(CCN3CCCC3)C(=O)Nc3ccc(F)cc3)c(=O)[nH]c2c1C,-70.7
9,CCOC(=O)C1C(=O)NC(C)C1c1ccccc1 (centres unmarked),-4.44
10,Cc1cc(C=C2C(=O)c3ccccc3C2=O)c(C)n1-c1ccc(C(=O)O)cc1,1.68
11,N#CC1(NC(=O)CSc2nc3ccc([N+](=O)[O-])cc3s2)CCCCC1,-69.5
12,Oc1ccc(/C(Cc2ccccn2)=N\Nc2ccccc2)c(O)c1,8.76
13,O=S(=O)(c1ccccc1)N1CCC(Oc2ccc(-n3cnnn3)cc2)CC1,-74.8
14,COc1ccccc1CNC(=O)C1CCN(C(=O)NC2CCCCC2)CC1,10.6
15,COc1ccc2cc(CCNC(=O)C(C)C)c(=O)[nH]c2c1,13.4
16,CCOC(=O)CCCCCNC(=O)c1c(O)[nH]c(=O)[nH]c1=O,17.7
17,Cc1ccc(N(CC(=O)N2CCN(c3ccc(F)cc3)CC2)S(=O)(=O)c2c(C)nn(C)c2C)cc1,-65.8
18,COc1ccc(S(=O)(=O)NCC2CCCN(Cc3cccc(C(C)=O)c3)C2)cc1 (centres unmarked),-43.9
19,CCOC(=O)N1CCC(N2C(=O)c3ccccc3C2Nc2cc(OC)c(OC)c(OC)c2)CC1 (centres unmarked),-17.8
20,CN(C(=O)c1ccccc1OCc1ccc(Cl)cc1)c1ccccc1,-7.03
21,CCCc1nn(C)c2c(=O)[nH]c(-c3cc(S(=O)(=O)Nc4ccc(NC(C)=O)cc4)ccc3OCC)nc12,-21.2
22,O=C1C=C(Nc2ccc(O)cc2)C(=O)c2ccccc21,4.35
23,O=C(c1cc(Cl)nc2ccccc12)N1CCN(Cc2ccc3c(c2)OCO3)CC1,-37.9
